Screening results (PubChem BioAssay)
IMPase inh – cell-permeable inhibitors of inositol monophosphatase (IMPase). P97697. CHO-M1 cells, IP1 accumulation, HTRF TR-FRET ratio. inhibition (IP1 accumulation), % at 46.1 µM. 120,000 tested, under 10 active; active means well fitted curve in the direction sought with a large enough effect in the signal ratio, not every such curve was filed as active; inconclusive means small, poorly fitted or top-dose-only effect, or a change in a side signal; inactive means no such curve, though single readings can be large or run the other way; the % refers to the signal ratio;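 further: cells stimulated with carbachol in lithium chloride buffer; plate controls were DMSO basal wells for no effect and reference inhibitor wells for full effect; higher means more IMPase inhibition seen as more IP1 and lower FRET ratio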
Target sequence (P97697 whole entry, looked up): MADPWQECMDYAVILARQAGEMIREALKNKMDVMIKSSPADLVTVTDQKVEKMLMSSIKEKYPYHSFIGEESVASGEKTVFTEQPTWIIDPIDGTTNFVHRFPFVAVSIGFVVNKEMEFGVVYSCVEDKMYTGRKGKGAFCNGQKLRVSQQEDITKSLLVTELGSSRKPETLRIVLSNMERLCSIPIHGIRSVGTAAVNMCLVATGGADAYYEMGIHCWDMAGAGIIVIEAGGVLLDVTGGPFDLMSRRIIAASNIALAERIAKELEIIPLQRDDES
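Measured: the HTRF emission ratio (665/620 nm) plus the 620 nm donor channel, each fitted to the Hill equation to give AC50. Cells were CHO-M1 given compounds up to 46 uM and a 30 min carbachol stimulation at 37C.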
HPGD inh – inhibitors of human 15-hydroxyprostaglandin dehydrogenase (HPGD); 4.3% of 150,000 active; Potency, µM, inactives show at the highest dose activity change, negative = inhibition, most hits filed as inhibitors; AID 894; P15428; purified HPGD, NADH fluorescence kinetic, PGE2 substrate; active means well fitted inhibition curve with a large enough effect, not every such curve was filed as active; inconclusive means small, poorly fitted or top-dose-only effect, or another doubt; inactive means no such curve, though single readings can be large or run the other way; further: potency means the concentration at half of the fitted maximal effect
Target sequence (P15428 whole entry, looked up): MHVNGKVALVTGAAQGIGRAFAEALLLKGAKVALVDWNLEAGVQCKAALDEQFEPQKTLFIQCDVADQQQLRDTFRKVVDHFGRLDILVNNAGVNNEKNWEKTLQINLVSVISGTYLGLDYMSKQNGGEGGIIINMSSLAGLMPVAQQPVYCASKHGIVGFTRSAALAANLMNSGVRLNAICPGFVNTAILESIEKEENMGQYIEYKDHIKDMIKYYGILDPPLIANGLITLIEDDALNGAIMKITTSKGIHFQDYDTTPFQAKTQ
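NADH formation kinetics: reaction with 30 uM PGE2 and 1 mM NAD+ (final), 20 nM enzyme, Tris-HCl pH 8 with Tween 20, after 15 min compound preincubation at room temperature. Fluorescence change, last versus first of five reads.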
12-hLO inh – 12-hLO (ALOX12) enzyme inhibition; P18054; purified 12-hLO, xylenol orange hydroperoxide absorbance; Potency, µM (top dose mostly 57.1 µM), for inactives: at the highest dose activity change, negative = inhibition, usual class: inhibitors; 0.12% of 150,000 active; AID 1452; further: potency means the concentration at half of the fitted maximal effect; nearly all actives have a fitted effect of over 55% in size
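Purified human 12hLO (150 nM final) was preincubated with compounds for 15 min at room temperature in 25 mM Hepes pH 7.0, 0.01% Triton X-100, then reacted with 40 uM arachidonic acid for 30 min. Hydroperoxide was detected with ferrous iron/xylenol orange.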
IMPase Li cell – IMPase inhibition in cells with lithium potentiation. CHO-M1 cells, IP1 TR-FRET (IP-One), carbachol + lithium. 0.35% of 210,000 active. Potency, µM (top dose mostly 59.4 µM), for inactives: at the top dose activity, negative = IMPase inhibition, actives largely listed as inhibitors. AID 1457;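 further: IP1 builds up when IMPase is blocked and the TR-FRET signal falls; potency means the concentration at half of the fitted maximal effect; plate controls were basal vehicle for no effect and high inhibitor control for full effect; nearly all actives have a fitted effect of over 50% in size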
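Readout is a homogeneous TR-FRET IP1 immunoassay (Ex 320, Em 665 and 620), where raised cytosolic IP1 lowers signal. Cells were CHO-M1 treated 30 min at 37C with test compounds plus a little lithium; AC50 values came from Hill-equation fitting.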
PNC assembly inh – inhibitors of perinucleolar compartment assembly. PC3M PTB-GFP, PNC prevalence imaging, 16 h; hits give low values. activity change (PNC), negative = inhibition, % at 10 µM. 3.1% of 140,000 active. AID 2417;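 active means readout at or below -70, meaning at least 70% loss of cells showing the perinucleolar compartment, a nuclear body marking cancer cells; inconclusive means readout between -30 and a set limit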;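 further: plate controls were DMSO wells for no effect and camptothecin positive control wells for full effect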
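PC3M cells stably expressing PTB-GFP, 750–1000 cells/well, treated 16 h at 37 °C with compound (23 nl of library stock), in duplicate. After paraformaldehyde fixation and Hoechst stain, imaged at 20x; PNC prevalence scored by image analysis.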
ALOX15B inhib – 15-hLO-2 (ALOX15B) enzyme inhibition; purified 15hLO-2, xylenol orange hydroperoxide absorbance; Potency, µM (doses to about 57.1 µM), for inactives: at the highest dose activity change, negative = inhibition, usual class: inhibitors; 0.56% of 110,000 active; further: potency means the concentration at half of the fitted maximal effect; nearly all actives have a fitted effect of over 60% in size
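Read-out: hydroperoxide product oxidises ferrous iron, measured as xylenol orange complex via the 573-to-405 nm absorbance ratio after 30 min. Reaction: 50 nM enzyme, 15 min compound preincubation, 45 uM arachidonic acid, 90 min RT, Hepes pH 7.5 with Triton X-100.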
* = called active by the depositor; [ ] = another dose, or the depositor's remark. The list is not random: actives were taken first. Their share in the collection is about 5.4%. Unless noted, the call rests on the fitted dose curve; in most records, active means well fitted curve in the direction sought with a large enough effect; inconclusive means small, poorly fitted or top-dose-only effect, or another doubt; inactive means no such curve, though single readings can be large; an effect the other way counts as inactive or inconclusive. Unless noted, on the % scale 0 is the no-effect control and ±100 the full control effect.

What do the screens show for `CCN(CC)c1ccc(/C=N/n2nnnc2N)c(O)c1`?
IMPase inh: 15; HPGD inh: inconclusive; 12-hLO inh: -8%; IMPase Li cell: -2%[38.3 µM]; PNC assembly inh: -120*; ALOX15B inhib: -3%

How did CC1(C)NC(=O)N(CC(O)CN2C(=O)NC(C)(C)C2=O)C1=O do in these assays?
IMPase inh: -4; HPGD inh: -4%; 12-hLO inh: 1%; IMPase Li cell: -16%[38.3 µM]; PNC assembly inh: inconclusive; ALOX15B inhib: 1%

How did CCc1cccc(C)c1NC(=O)c1cccc(N(C)C)c1 do in these assays?
IMPase inh: 0; HPGD inh: 14µM*; 12-hLO inh: -29%; IMPase Li cell: 7%[38.3 µM]; PNC assembly inh: -26

Results for Cc1ccc2cc3cc(C(=O)N(CC(=O)NC4CCCC4)c4cccc(C)c4C)sc3nc2c1 ?
IMPase inh: 5; HPGD inh: inconclusive; 12-hLO inh: -1%; IMPase Li cell: -1%[38.3 µM]; PNC assembly inh: -106*

How did N#Cc1c(-c2ccccc2)cc(-c2ccccc2)nc1SCC(O)CS(=O)(=O)Cc1ccc(Cl)cc1 (stereo not given) do in these assays?
IMPase inh: -11

Results for CC(C)N(CC(=O)O)CC(=O)O ?
HPGD inh: 2%; 12-hLO inh: 0%[11.4 µM]; IMPase Li cell: 3%; ALOX15B inhib: 0%[11.4 µM]

How did O=C(CCn1c(=O)sc2ccccc21)NCc1ccc2c(c1)OCO2 do in these assays?
IMPase inh: 6; HPGD inh: -9%; 12-hLO inh: 3%; IMPase Li cell: 17%; PNC assembly inh: -119*

Results for N#CC1=C(N)SC(N)=C(C#N)C1C1CC=CCC1 (stereo not given) ?
IMPase inh: 4; HPGD inh: -17%; 12-hLO inh: -4%; IMPase Li cell: 12%[38.3 µM]; PNC assembly inh: -22; ALOX15B inhib: -9%

What do the screens show for `O=C(CSc1nc2cc(Cl)ccc2s1)c1ccco1`?
IMPase inh: -1; HPGD inh: 22µM*; 12-hLO inh: -19%; IMPase Li cell: -6%[38.3 µM]; PNC assembly inh: -7; ALOX15B inhib: -16%

What do the screens show for `O=C(O)CC/C=C\CC[C@H]1[C@@H](N2CCCCC2)[C@@H](O)C[C@@H]1OCc1ccc(-c2ccccc2)cc1`?
IMPase inh: 6; HPGD inh: 2%; 12-hLO inh: 1%; IMPase Li cell: 15%; ALOX15B inhib: 21%

How did CCC(C)n1c(SCC(=O)Nc2cc(C)on2)nc2ccccc2c1=O (stereo not given) do in these assays?
IMPase inh: 3; HPGD inh: -9%; 12-hLO inh: -2%; IMPase Li cell: 6%[38.3 µM]; PNC assembly inh: 77; ALOX15B inhib: -4%

Results for O=c1c2ccccc2nc(-c2ccccc2)n1CCN1CCOCC1 ?
IMPase inh: -2; HPGD inh: -3%; 12-hLO inh: 8%; IMPase Li cell: 35%[38.3 µM]; PNC assembly inh: -10; ALOX15B inhib: -3%

How did CNc1ncncc1-c1ccccc1C do in these assays?
IMPase Li cell: -1%; ALOX15B inhib: 2%

What do the screens show for `C=CC1=C2C=C(C3CC3)N(Cc3ccc4c(c3)OCO4)C=C2C(=O)C(C)(OC(=O)c2ccco2)C1=O` (stereo not given)?
HPGD inh: -8%; 12-hLO inh: -3%[11.4 µM]; IMPase Li cell: -1%

Results for CCc1cc2ccc(OC)cc2nc1SCC(=O)Nc1cc(C)on1 ?
IMPase inh: -4; HPGD inh: -14%; 12-hLO inh: -1%; IMPase Li cell: inconclusive; PNC assembly inh: inconclusive; ALOX15B inhib: -11%

How did CC(C)Oc1ccc(C(=O)Nc2ccc3oc(-c4ccncc4)nc3c2)cc1 do in these assays?
IMPase inh: -27

Results for Cc1onc(-c2ccccc2Cl)c1C(=O)Nc1ccc(-c2nnc3n2CCCCC3)cc1 ?
IMPase inh: 9; HPGD inh: 16µM*; 12-hLO inh: -4%; IMPase Li cell: 9%[38.3 µM]; PNC assembly inh: inconclusive; ALOX15B inhib: 9%

Results for O=C(NC1CCCCC1)c1ccc(N2CCCC2=O)cc1 ?
IMPase inh: 19; HPGD inh: 8.9µM*; 12-hLO inh: -3%; IMPase Li cell: -18%[38.3 µM]; PNC assembly inh: -28; ALOX15B inhib: -3%
